# Test results published in PubChem BioAssay (NCI).
# Compounds without any hit were thinned out: in the full panel of roughly 83,000, 20% have a hit.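 Method: cells in 96-well plates; compound added at one concentration; 48 h incubation; percent growth measured; values under 10 scored active.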 Unmarked numbers belong to inactive results. Calls of active or inactive are those of the source.
# Experiments:
# Experiment in all cases: NCI-60 one-dose screen, 48 h (100 = growth as untreated, 0 = no growth, -100 = all killed)
# Conditions in all cases: 10 µM unless noted
# [1] = tested on: SR leukemia
# [2] = tested on: RPMI-8226 leukemia
# [3] = tested on: OVCAR-8 ovarian
# [4] = tested on: OVCAR-5 ovarian
# [5] = tested on: OVCAR-4 ovarian
# [6] = tested on: SK-OV-3 ovarian
# [7] = tested on: IGROV1 ovarian
# [8] = tested on: OVCAR-3 ovarian
# [9] = tested on: HS 578T breast
# [10] = tested on: NCI/ADR-RES ovarian
SMILES,growth [1],growth [2],growth [3],growth [4],growth [5],growth [6],growth [7],growth [8],growth [9],growth [10]
Cc1ccc2c(n1)C(=O)C(Cl)=C(Nc1ccc(C(=O)OC(C)(C)C)cc1)C2=O,-11.5% [9.25 µM] (active),-0.459% [9.25 µM] (active),80.3% [9.25 µM],127% [9.25 µM],42.7% [9.25 µM],101% [9.25 µM],84.8% [9.25 µM],1.44% [9.25 µM] (active),101% [9.25 µM],84.9% [9.25 µM]
CCN(CC)S(=O)(=O)c1ccc(-c2nc(C(Cl)Cl)nc3cc(C)nn23)cc1,9.52% (active),-7.21% (active),12.3%,41.5%,34.4%,18.4%,12%,21.1%,35.6%,14%
Cc1ccc2c(n1)C(=O)C(Cl)=C(Nc1ccc(C(F)(F)F)cc1)C2=O,10.5%,-8.81% (active),39.3%,110%,-96.4% (active),82.2%,-58.2% (active),-48.6% (active),94.1%,87.6%
COc1ccc(C2CC(c3cccc(OCCCCOc4cccc(C5=NN(C(C)=O)C(c6ccc(OC)cc6)C5)c4)c3)=NN2C(C)=O)cc1 (stereo not given),39.3%,33.8%,68.2%,96.2%,20%,83.5%,83.8%,68.2%,89.3%,75.7%
COc1cccc2c1[C@H](OC)[C@]13O[C@@]1(C2=O)[C@H](O)[C@H](C)[C@@](O)(C(=O)[C@@H]1O[C@H]1C)[C@@H]3O,-30% (active),-27.5% (active),-13.2% (active),6.04% (active),-13.3% (active),-10.4% (active),7.69% (active),-34.6% (active),-30% (active),-23% (active)
O=C(CSc1nc2ccccc2c(=O)n1-c1ccc(Cl)c(Cl)c1)Nc1ccc(S(=O)(=O)Nc2ccc(Cl)nn2)cc1,108%,106%,94%,91.1%,97.7%,88.8%,95.8%,106%,91.2%,99.8%
N#Cc1c(-c2cccs2)cc(-c2cnccn2)nc1SCC(=O)N/N=C/c1ccncc1,93.6%,103%,103%,114%,111%,109%,104%,117%,109%,108%
CC1=C(C)C(=O)C(Nc2ccc(C)c(C)c2)=C(Br)C1=O,43.6%,29.8%,100%,111%,55.1%,100%,90.9%,109%,97.4%,82.7%
Clc1cccc(/C=N/Nc2nc(N/N=C/c3cccc(Cl)c3)nc(N3CCCCC3)n2)c1,74.6%,72.4%,89.2%,110%,90.2%,109%,105%,91.4%,105%,95.2%
CCNCCOc1ccc(/C(=C(/CC)c2ccc(Cl)cc2)c2ccc(OCCCN(C)C)cc2)cc1,-36.8% (active),-36.2% (active),-81.7% (active),-93% (active),-88% (active),-93.8% (active),-82.3% (active),-77.4% (active),-51.1% (active),-82.5% (active)
COc1ccc2sc(NC(=O)CCCCCCNC(=O)C(O)(O)C(F)(F)F)nc2c1,12.5%,14.6%,2.54% (active),-0.588% (active),27.7%,-26.6% (active),0.233% (active),-23.9% (active),19.1%,5.2% (active)
Cn1c(SCC(=O)c2ccc(F)cc2)nc2ccccc2c1=O,93%,76.5%,94.5%,105%,79.1%,95.7%,88.7%,104%,101%,93.6%
Cc1ccc(S(=O)(=O)NCCCNc2nc(Nc3ccc(N4CCN(C)CC4)cc3)nc3ccsc23)cc1,4.16% (active),6.57% (active),40%,73.9%,23.7%,117%,57.1%,14.6%,44%,70.4%
CCC(=C(c1ccc(OCCN2CCCCCC2)cc1)c1ccc(OCCN2CCCCCC2)cc1)c1ccc(Cl)cc1,-5.89% (active),-29.7% (active),2.46% (active),58.3%,47.2%,96.7%,2.76% (active),30.8%,-51% (active),29.4%
COc1ccccc1Cn1cc(C#N)c(N)c1C(=O)c1ccc(Br)cc1,112%,93.7%,98.3%,104%,73.8%,107%,91.6%,104%,94.4%,93.6%
N#C/C(=N\Nc1ccc(F)cc1)C(=O)Nc1cc(-c2ccccc2)nn1-c1ccccc1,24.1%,11.9%,11%,19.8%,1.96% (active),-14.8% (active),24.7%,11.2%,25.9%,3.07% (active)
CC1CCN(CC(=O)Nn2c(COc3ccccc3)nc3ccccc3c2=O)CC1,30.5%,76.8%,98.5%,101%,94.9%,77%,73.1%,94.8%,86.1%,71.6%
CC1(C)C=Cc2cc(/C(N)=N/C(N)=N/c3nc4ccccc4s3)ccc2O1,6.81% (active),80.2%,76.5%,95.9%,82.7%,124%,52.5%,103%,101%,81.7%
CNC(=O)c1cc(-c2ccc(NC(=S)Nc3cccc(C(F)(F)F)c3)cc2)nc2cccnc12,80.8%,95.2%,93.9%,102%,96.6%,105%,103%,109%,105%,95.3%
COc1cc2oc(-c3cccc(NC(=O)[C@@H](N)C(C)C)c3)cc(=O)c2c(OC)c1OC,76.9%,88.2%,99%,103%,107%,104%,103%,108%,112%,107%
C#CCOc1ccccc1C(OC(=O)c1ccccc1)C(=O)NC(C)(C)C(C)(C)C (stereo not given),64.7%,74%,89.3%,102%,85.9%,95.8%,68.9%,99.9%,91.1%,87%
CSc1ccc(/C(=N/N=C(N)N)c2ccc(F)cc2)cc1,-13.8% (active),5.69% (active),11.9%,43.9%,57%,45.3%,39.9%,27.5%,-1.22% (active),4.1% (active)

SMILES,growth [1],growth [2],growth [3],growth [4],growth [5],growth [6],growth [7],growth [8],growth [9],growth [10]
CCN(CC)CCOc1ccc(C(=C(C)c2ccc(OC)cc2)c2ccc(OCCN(CC)CC)cc2)cc1,-37.3% (active),-43.7% (active),10% (active),18.8%,-24.4% (active),96.4%,0.0725% (active),-4.04% (active),-21.8% (active),25.3%
C#CCN(C)CCCOc1ccc(NC(=O)CCCCCCC(=O)NO)cc1Cl,13.7%,0.211% (active),17.7%,12.8%,41.9%,18.2%,17%,27.8%,19.7%,65.4%
COC(=O)CCSC1=C(C)C(=O)c2ccccc2C1=O,71%,45.3%,85.8%,104%,75.6%,97.7%,80.8%,69%,91.8%,83.5%
CCC(=C(c1ccc(OCCN(C)C)cc1)c1ccc(OCCN(C)C)cc1)c1ccc(Cl)cc1,-43% (active),-43.8% (active),-21.5% (active),-48.7% (active),-20.1% (active),95.5%,-76.8% (active),-34.8% (active),-36.1% (active),-25.7% (active)
CC1=C(C)C(=O)C(Nc2cccc(C(=O)OC(C)(C)C)c2)=C(Cl)C1=O,16.3%,10.3%,92.9%,106%,80.2%,103%,12.4%,101%,97.2%,97.6%
COc1ccc(CC(C)=C(c2ccc(OCCN3CCCC3)cc2)c2ccc(OCCN3CCCC3)cc2)cc1,-34% (active),-21.7% (active),-81.6% (active),-91.1% (active),-86.9% (active),-88% (active),-76.5% (active),-81% (active),-47.3% (active),-80.5% (active)
C#C[C@]1(O)CC[C@H]2[C@@H]3CC=C4c5sc(Nc6cccc(F)c6)nc5CC[C@]4(C)[C@H]3CC[C@@]21C,1.48% (active),-31.8% (active),43.8%,57.5%,44.5%,-10.6% (active),49.8%,27.4%,-7.5% (active),37.9%
C#CCOc1ccccc1/C=N/Nc1nc(-c2ccc(Cl)cc2)cs1,101%,91.5%,98.1%,92.3%,87.8%,93.9%,77.8%,98.8%,99.6%,94.2%
NC1CC2(CCN(c3cnc(C(=O)Nc4cc(F)cc5cccnc45)cn3)CC2)C1,3.71% (active),61.1%,94.6%,85.9%,95.2%,107%,64.8%,85.2%,94.2%,89.2%
C#Cc1cc(OC)c(C(=O)Nc2ccc(F)cc2C(=O)Nc2cccc(S(=O)(=O)C(F)(F)F)c2)cn1,-42.7% (active),-44.1% (active),5.67% (active),-33.2% (active),27.8%,-70.5% (active),-51% (active),-30.2% (active),-19.7% (active),-29.1% (active)
Cc1ccc2c(n1)C(=O)C(Cl)=C(Nc1ccc(C#N)cc1)C2=O,15.3%,55.1%,91.5%,106%,-98.5% (active),106%,68.4%,4.24% (active),97.7%,98%
Cc1[nH]c(C(=O)Nc2ccc(C(=O)NCC3CCNCC3)cc2OC(C)C)c(Cl)c1Cl,-0.735% (active),42.3%,86.6%,84.9%,89.5%,97.3%,54.4%,85.6%,69.1%,100%
O=C(CSc1nnc(-c2cccs2)n1-c1ccccc1)Nc1ccccc1F,25.3%,88.7%,95.1%,100%,95.1%,96.4%,84.9%,86.9%,91.6%,49.2%
C#CCn1cc(/C=N/Nc2nc(-c3ccc(Br)cc3)cs2)c2ccccc21,119%,110%,101%,97.4%,107%,91.1%,74.9%,108%,101%,101%
Cc1ccc2c(n1)C(=O)C(Cl)=C(Nc1ccccc1C(=O)OC(C)(C)C)C2=O,-30.8% (active),-31.8% (active),66.8%,139%,-45.3% (active),105%,59.6%,-63.6% (active),84.1%,64.2%
O=C(CCCCCCNC(=O)C(O)(O)C(F)(F)F)Nc1ccc(Cl)cc1,12.1%,20.1%,11.9%,9.85% (active),47.4%,-6.99% (active),27.8%,24.9%,33.2%,24.6%
CCOC(=O)C1=C(C)NC(C)=C(C(=O)OC(C)C)C1c1cccc(C#N)c1 (stereo not given),90.9%,108%,103%,99.1%,104%,132%,103%,105%,98%,95%
Cn1cc(C2=C(c3coc4cc(Br)ccc34)C(=O)NC2=O)c2ccccc21,29.5%,98.9%,87.2%,113%,100%,53.5%,64.7%,72.7%,52.8%,59.2%
CC(=O)Nc1cc(N2CCOCC2)c2nc(NC(=O)c3[nH]c(C)c(Cl)c3Cl)sc2c1,28.6%,55%,67.1%,94.7%,-10.8% (active),95.5%,82.5%,72.3%,31.3%,48.9%
O=C(CSc1nnc(-c2ccc(Cl)cc2)n1-c1ccccc1)Nc1ccc(Cl)cc1,18.6%,31%,31%,37.3%,-55.8% (active),75%,23.3%,57.5%,38.4%,34.7%
C#C[C@]1(O)CC[C@H]2[C@@H]3CC=C4c5sc(Nc6ncccc6C)nc5CC[C@]4(C)[C@H]3CC[C@@]21C,-3.26% (active),-36.2% (active),31.1%,26%,34.9%,-37.2% (active),40%,32.1%,-16.1% (active),28.1%
Cn1cc(-c2nc(N)nnc2-c2c[nH]c3ccc(Br)cc23)c2cc(F)ccc21,50%,80.2%,96.8%,110%,94.5%,118%,73%,99.6%,96.4%,89.8%
